Laboratory results reported in PubChem BioAssay AID485346 (Sanford-Burnham Center for Chemical Genomics, 2010).
Hit rate of the full screen: of about 330,000 compounds, about 10,000 (3%) were called active. This excerpt belongs to a sample that is enriched for actives. Values without a mark were called inactive.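 How the source made its calls: active means inhibition of at least 50% at 8 µM in the primary screen; inactive means the rest.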

These compounds were tested against Protein Mdm4 (Homo sapiens) + E3 ubiquitin-protein ligase Mdm2 (Homo sapiens) (UniProt O15151+Q00987) (assay: disruptors of Mdm2/MdmX RING complex – cell-based, luminescence, split luciferase, SaOS-2, uHTS, primary screen (AID 485346)). Settings: SaOS-2 split-luciferase Mdm2/MdmX complementation, at 8 µM, stronger effect = higher value.
Chain of Protein Mdm4 (Homo sapiens) + E3 ubiquitin-protein ligase Mdm2 (Homo sapiens) (O15151 whole entry, looked up): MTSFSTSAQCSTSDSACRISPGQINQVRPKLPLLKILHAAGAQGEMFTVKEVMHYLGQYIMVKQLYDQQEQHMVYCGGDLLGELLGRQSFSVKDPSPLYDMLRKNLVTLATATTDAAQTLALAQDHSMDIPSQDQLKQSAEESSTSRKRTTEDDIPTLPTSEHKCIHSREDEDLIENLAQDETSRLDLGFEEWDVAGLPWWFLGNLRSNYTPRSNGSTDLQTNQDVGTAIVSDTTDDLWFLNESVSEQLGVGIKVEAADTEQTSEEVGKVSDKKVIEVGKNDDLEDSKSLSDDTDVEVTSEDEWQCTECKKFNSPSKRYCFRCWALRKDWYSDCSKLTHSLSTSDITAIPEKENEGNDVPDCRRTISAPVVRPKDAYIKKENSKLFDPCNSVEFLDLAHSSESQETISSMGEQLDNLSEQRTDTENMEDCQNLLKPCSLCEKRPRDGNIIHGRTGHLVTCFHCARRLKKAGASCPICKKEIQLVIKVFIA
Chain of Protein Mdm4 (Homo sapiens) + E3 ubiquitin-protein ligase Mdm2 (Homo sapiens) (Q00987 whole entry, looked up): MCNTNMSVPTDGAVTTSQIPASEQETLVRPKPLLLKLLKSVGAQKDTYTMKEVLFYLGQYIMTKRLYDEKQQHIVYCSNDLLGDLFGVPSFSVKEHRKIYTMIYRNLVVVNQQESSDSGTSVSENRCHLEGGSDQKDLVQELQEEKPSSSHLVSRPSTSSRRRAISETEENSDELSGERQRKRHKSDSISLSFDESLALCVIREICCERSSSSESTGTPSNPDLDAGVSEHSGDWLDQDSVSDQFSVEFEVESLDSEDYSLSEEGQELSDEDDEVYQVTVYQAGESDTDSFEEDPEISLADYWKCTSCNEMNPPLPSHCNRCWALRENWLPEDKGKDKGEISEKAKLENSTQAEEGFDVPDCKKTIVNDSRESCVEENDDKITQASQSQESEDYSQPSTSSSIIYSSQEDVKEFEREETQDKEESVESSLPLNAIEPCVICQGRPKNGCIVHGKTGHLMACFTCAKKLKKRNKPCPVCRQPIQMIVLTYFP

Row | SMILES | inhibition
1 | C=CCC[C@@H](Cc1ccc(F)cc1)C(=O)OC[C@H](Cc1c[nH]c2ccccc12)NC(=O)[C@@H](CC=C)CC(=O)N(CCO)Cc1ccccc1 | 87.5% (active)
2 | O=c1[nH]c(NCCO)nnc1Cc1ccc(Cl)cc1 | 16.8%
3 | NC(=O)C(Cc1ccccc1)NC(=O)C12CC3CC(CC(C3)C1)C2 (stereo not given) | 2.27%
4 | COc1cccc(Cn2cc(/C=N/NC(=O)c3cc(O)cc(O)c3)c3ccccc32)c1 | 23.5%
5 | O=C(COC(=O)Cc1ccccc1F)NCCc1ccccc1 | 6.62%
6 | CN1CCN(CCCNC(=O)c2ccc(/C=C3\Oc4ccccc4N(Cc4ccc(Cl)cc4)C3=O)cc2)CC1 | 99.3% (active)
7 | COc1ccccc1CNC(=O)COC(=O)c1cccs1 | -8.99%
8 | COC(=O)Cn1c(=NC(=O)c2cc(OC)c(OC)c(OC)c2)sc2cc(OC)ccc21 | 34.7%
9 | O=C(Cc1nc2ccccc2[nH]c1=O)c1ccc(Cl)cc1 | -186%
10 | CCc1nc2sc(C(=O)O)c(N)c2c2c1CCCC2 | -3.57%
11 | CN(Cc1ccccc1)S(=O)(=O)c1nnc(NC(=O)c2ccccc2F)s1 | -3.09%
12 | C=C(C)COc1ccc(-c2n[nH]c(C)c2-c2ccccc2)c(O)c1 | 53.7% (active)
13 | COC(=O)c1c(-c2ccc(C)cc2)csc1N | 16.7%
14 | CCc1[nH]nc(C(=O)N2CCCC(CNS(=O)(=O)c3cccs3)C2)c1C (stereo not given) | 7.22%
15 | COC(C[C@@H](O)C[C@H](O)[C@H](C)OCc1ccccc1)OC | -23%
16 | CCCN(CCC)S(=O)(=O)c1ccc(C(=O)NNC(=O)c2cc(OC)c(OC)c(OC)c2)cc1 | -7.78%
17 | CN(C)/C=C/c1c(C#N)c(=O)ncn1Cc1ccccc1 | 13.9%
18 | Cc1onc(-c2ccc(Cl)cc2)c1-c1ccnn1S(=O)(=O)c1ccc(Cl)cc1 | 16.6%
19 | COc1ccc(C)cc1-n1nnnc1SCc1nc2ccccc2c(=O)[nH]1 | 18.2%
20 | CN(Cc1ccccc1)CC(O)COc1ccc(CNCc2cc3ccccc3s2)cc1 (stereo not given) | 51.9% (active)

Row | SMILES | inhibition
21 | O=C(Nc1ccc2c(c1)OCCO2)C1CCCC1 | 55% (active)
22 | COc1ccc(-c2nc3c(s2)CCc2onc(-c4ccc(OC)cc4)c2-3)cc1 | 1.93%
23 | COc1cc(C2CC(=O)Oc3cc(OC)c(OC)c(OC)c32)cc(OC)c1OC (stereo not given) | -1.07%
24 | COc1ccc(-n2c(O)c(C=NCC(c3ccco3)N3CCCC3)c3ccccc3c2=O)cc1OC (stereo not given) | 15.6%
25 | O=S(=O)(Nc1cccc(-c2ccc(N3CCOCC3)nn2)c1)c1ccc(Cl)c(Cl)c1 | -21.1%
26 | CC(=O)NC12CC3CC(C1)CC(C(=O)N1CCN(S(=O)(=O)c4cccs4)CC1)(C3)C2 | 14.8%
27 | Cc1cc(C(=O)O)c(S(C)(=O)=O)s1 | 24.5%
28 | COc1ccc2[nH]c(C(=O)N/N=C/c3cc(OC)c(OC)c(OC)c3)cc2c1 | 11.4%
29 | COC(=O)c1sc(-c2ccc(C(C)(C)C)cc2)cc1NC(=O)/C=C/C(=O)O | 59.5% (active)
30 | Oc1cccc(/C=N/Nc2ccc(Cl)nn2)c1O | 68.6% (active)
31 | CCCc1ccc(OCC(=O)NNC(=S)NC(=O)c2ccco2)cc1 | 50% (active)
32 | COC(=O)CSc1nc2ccccc2c(=O)n1Cc1ccccc1 | 1.48%
33 | Cc1ccc(S(=O)(=O)Oc2ccc(/C=N/NC(=O)c3ccncc3)cc2)cc1 | 16.6%
34 | CCCc1cc(=O)[nH]c(SCC(=O)Nc2ccc(C(=O)Nc3ccccc3OC)cc2)n1 | 21.4%
35 | COC1=C(N2CCOCC2)C(=O)c2ccccc2C1=O | 17.1%
36 | COc1nnc(-c2ccc(C)c(S(=O)(=O)N(C)C)c2)c2ccccc12 | 13.5%
37 | O=C1NC(Nc2nc3ccccc3s2)(C(F)(F)F)C(=O)N1C1CCCCC1 (stereo not given) | 66.2% (active)
38 | COc1ccc(-c2ccc(Nc3ccc(S(=O)(=O)N4CCCC4)cc3)nn2)cc1OC | 57.4% (active)
39 | COc1ccc(C(=O)CCC(=O)Nc2cccnc2)c(OC)c1 | 9.02%
40 | CCOC(=O)NC(=O)C(=CNc1cccc(OC)c1)C(=O)NC(=O)OCC | 9.28%

Row | SMILES | inhibition
41 | Cc1ccc(C(=O)O)cc1N1C(=O)CCCC1=O | -17.1%
42 | C#CCOCCOCCOCCNc1nc(N2CCN(C(=O)CCCCCCCCCCNC(=O)Cn3cc(CCCCCN)nn3)CC2)nc(N2CCN(C(=O)CCCCCCCCCCNC(=O)[C@H](CO)n3cc(CCCSC)nn3)CC2)n1 | 11.3%
43 | CCn1c(SCC(=O)Nc2cc(C)ccc2C)nnc1-c1cnccn1 | -18.6%
44 | O=C(Cc1ccccc1)Nc1cccc(NC(=O)c2ccccc2)c1 | 4.35%
45 | COc1ccc2sc(-c3ccc(S(C)(=O)=O)cc3)c(-c3ccc(C(N)=O)cc3)c2c1 | 12%
46 | COCCC(=O)Nc1ccc2c(c1)CN(C(=O)CCOC)CC2 | 8.33%
47 | COc1ccc(-c2nc(-c3ccccc3)no2)c(OC)c1 | 58.4% (active)
48 | CC(C)(C)OC(=O)C[C@@H]1C/C=C\C[C@@H](CC(=O)N[C@@H](CO)Cc2ccccc2)C(=O)N2CCC[C@H]2COC1=O | 9.85%
49 | CCOC(=O)C1=C(c2ccccc2)NC(=O)NC1c1cc(OCC)c(O)c([N+](=O)[O-])c1 (stereo not given) | -2.5%
50 | Cc1cccc(-[n+]2c(-c3cccc(Br)c3)[nH]c3nc4ccccc4nc32)c1 | 42.8%
51 | CCOC(=O)Cc1csc(SCC(=O)Nc2ccc(C)cc2F)n1 | 7.22%
52 | O=[N+]([O-])c1c(NCCO)cc(Sc2nc3ccccc3s2)c2nonc12 | 50.1% (active)
53 | COc1ccc(-c2cc(C(=O)N/N=C/c3cccnc3)c3ccccc3n2)c(OC)c1 | -12.7%
54 | COc1ccc(C2c3[nH]c4ccccc4c3C[C@H]3C(=O)N(CC(C)C)CC(=O)N23)c(OC)c1 (stereo not given in full) | 13.6%
55 | COc1ccc(CNc2nc(NCc3ccc(OC)cc3)c3ncn(C4CCCC4)c3n2)cc1 | 60.8% (active)
56 | COc1cc(N)c(Cl)cc1C(=O)OCC(=O)c1ccc2c(c1)NC(=O)CO2 | 18.8%
57 | C=CCC[C@H](Cc1ccc(F)cc1)C(=O)OC[C@@H](NC(=O)[C@@H](CC=C)CC(=O)N[C@H](CO)Cc1ccccc1)C(C)(C)C | 46.7%
58 | O=C1NCCn2nc3ccccc3c21 | 16.4%
59 | Cc1n[nH]c(=O)c2c(NC(=O)COC(=O)c3ncc(Cl)c(Cl)c3Cl)oc(C)c12 | 8.36%
60 | COc1ccc(CNC(=O)C[C@H]2C[C@H](C(=O)N3CCOCC3)[C@@]3(CCC4CCCC4)c4[nH]c5ccc(Cl)cc5c4CCN3C2=O)cc1OC | 92.6% (active)
